Redox H2O2 prof – compounds producing H2O2 with reducing agent – biochemical, NIH compound library profiling, artefact control for MLSCN library redox annotation, primary screen. DTT-dependent redox cycling H2O2, phenol red/HRP absorbance; 100% = 100 µM peroxide control, 0% = buffer. activation, % at 10 µM. 200,000 compounds, 0.03% hits. AID 878;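 active means activation of at least 50% relative to the plate's high and low controls in the primary single-dose screen; inactive means activation below 50%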;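 further: compound incubated with DTT at 0.8 mM final as the reducing agent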
PKD1 kinase inh – inhibitors of human PKD1 kinase; Q15139; PKD1 kinase fluorescence polarization assay; inhibition, % (test concentration not listed); 200,000 compounds, 0.056% hits; in the data active means inhibition above about 50%
FAS-TE inh – blocks the thioesterase domain of human fatty acid synthase | P49327 | recombinant FAS-TE, OMFH fluorogenic substrate, fluorescence endpoint | inhibition, % at 15 µM | 360,000 compounds, 0.67% hits | AID 602261;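 active means compounds whose normalised, plate-corrected inhibition of enzyme fluorescence in the single-dose primary screen is 50% or more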;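 further: 0% = DMSO with enzyme and 100% = substrate without enzyme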
p97 inhibitor – blocks human p97 ATPase activity; P55072; recombinant p97 ATPase, Kinase-Glo ATP luminescence, 3 h; inhibition, % at 8 µM; 220,000 compounds, 0.42% hits; AID 1481; in the data active means inhibition above about 15%;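 further: 0% = DMSO vehicle and 100% = wells lacking enzyme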
Target sequence (P55072 whole entry, looked up): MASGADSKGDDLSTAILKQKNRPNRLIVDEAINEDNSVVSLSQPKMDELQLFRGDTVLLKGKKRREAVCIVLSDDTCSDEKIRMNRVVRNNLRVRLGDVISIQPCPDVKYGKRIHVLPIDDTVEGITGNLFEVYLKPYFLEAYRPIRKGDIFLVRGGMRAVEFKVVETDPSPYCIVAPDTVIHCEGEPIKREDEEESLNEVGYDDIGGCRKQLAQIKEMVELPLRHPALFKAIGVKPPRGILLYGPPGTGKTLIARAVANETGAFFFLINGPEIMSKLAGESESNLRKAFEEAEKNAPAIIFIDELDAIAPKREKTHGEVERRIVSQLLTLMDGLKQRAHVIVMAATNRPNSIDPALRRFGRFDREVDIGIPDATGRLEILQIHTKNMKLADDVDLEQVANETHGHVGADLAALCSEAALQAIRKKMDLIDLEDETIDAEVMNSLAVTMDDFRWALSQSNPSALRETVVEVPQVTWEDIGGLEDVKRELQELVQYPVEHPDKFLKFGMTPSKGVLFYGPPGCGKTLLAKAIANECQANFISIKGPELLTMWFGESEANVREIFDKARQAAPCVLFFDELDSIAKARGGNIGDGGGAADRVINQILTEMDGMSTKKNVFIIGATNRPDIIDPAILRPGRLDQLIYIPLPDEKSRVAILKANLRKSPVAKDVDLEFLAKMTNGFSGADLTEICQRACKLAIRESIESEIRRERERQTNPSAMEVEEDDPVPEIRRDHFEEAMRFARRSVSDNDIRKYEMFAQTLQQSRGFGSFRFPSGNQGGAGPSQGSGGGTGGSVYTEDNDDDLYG
Furin inh – human furin inhibition | purified furin, fluorogenic substrate cleavage | inhibition, % at 20 µM or 30 µM | 220,000 compounds, 0.061% hits | AID 463115; in the data active means inhibition above about 25%
UBC9 SUMO inh – inhibitors of human SUMOylation (UBC9); HTRF SUMOylation assay, SAE1/SAE2 + UBC9, in vitro; P63279; inhibition, % at 35 µM; 290,000 compounds, 0.36% hits; in the data active means inhibition above about 50%, passing the limit was not always enough
FP interf 140K – FP interference, PKD inhibitor counter-screen. PKD1 FP assay interference counter-screen, fluorescence polarization. 85 tested, under 10 active. AID 1315. inhibition, % at 10 µM. shares compounds with PKD1 kinase inh; call rule not given here
Redox H2O2 DR – generates H2O2 by DTT-dependent redox cycling, confirmed in dose response | phenol red-HRP absorbance | 60 compounds, 40% hits | EC50, µM | shares compounds with Redox H2O2 prof;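 active means EC50 under a set limit for hydrogen peroxide production with the reducing agent DTT present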
Numbers without * were called inactive. A selection: hits, their analogues and other compounds. The true share with any hit is near 1.2%.

What do the screens show for `Cc1cc(NCCCN)nc(-c2ccccc2O)n1`?
Redox H2O2 prof: 2; PKD1 kinase inh: 114*; FAS-TE inh: 3; p97 inhibitor: -1; Furin inh: -6; UBC9 SUMO inh: -2; FP interf 140K: -18

Results for O=C(NCC(=O)N1CCOCC1)c1ccc(Br)o1 ?
FAS-TE inh: -8

How did Cc1ccc(Nc2cc(C)nc(-c3ccccc3O)n2)cc1 do in these assays?
Redox H2O2 prof: 0; PKD1 kinase inh: 7; FAS-TE inh: 26; p97 inhibitor: 3; Furin inh: -6; UBC9 SUMO inh: 4

What do the screens show for `C[C@H]1CN([C@@H](C)CO)C(=O)CCCn2cc(nn2)CO[C@@H]1CN(C)C(=O)Nc1ccc(N2CCCCC2)cc1`?
FAS-TE inh: -7

What do the screens show for `COC(=O)N1C(=O)[C@@](c2ccccc2)(C2CCCC2)N1C(=O)OC`?
FAS-TE inh: 44; UBC9 SUMO inh: 5

What do the screens show for `Nc1cc2nsnc2cc1Br`?
Redox H2O2 prof: 362*; PKD1 kinase inh: 18; FAS-TE inh: 26; p97 inhibitor: 43*; Furin inh: -4; UBC9 SUMO inh: 100*; Redox H2O2 DR: >50

Results for Cc1[nH]nc2c1-c1nc3ccccc3nc1C(C)(C)C2 ?
Redox H2O2 prof: -1; PKD1 kinase inh: 58*; FAS-TE inh: -3; p97 inhibitor: -3; Furin inh: -25; UBC9 SUMO inh: 7; FP interf 140K: -1

What do the screens show for `COc1ccc(C2/C(=C(/O)c3ccc4c(c3)CC(C)O4)C(=O)C(=O)N2CCCN2CCOCC2)cc1` (configuration not stated)?
FAS-TE inh: -4; UBC9 SUMO inh: 15

How did Cc1ccc(C(=O)Cn2c(NCCO)nc3ccccc32)cc1 do in these assays?
Redox H2O2 prof: 2; PKD1 kinase inh: 53*; FAS-TE inh: -1; p97 inhibitor: 7; Furin inh: -14; UBC9 SUMO inh: 6; FP interf 140K: 3

How did O=[N+]([O-])c1ccc2nc(CN3CCCCC3)[nH]c2c1 do in these assays?
Redox H2O2 prof: 0; PKD1 kinase inh: 1; FAS-TE inh: 3; p97 inhibitor: -1; Furin inh: -35; UBC9 SUMO inh: 14

How did COc1ccc(S(=O)(=O)N2CCC(n3cnc4cc(C(F)(F)F)ccc43)CC2)cc1 do in these assays?
Redox H2O2 prof: 0; PKD1 kinase inh: 74*; FAS-TE inh: 8; p97 inhibitor: 3; Furin inh: 8; UBC9 SUMO inh: -16; FP interf 140K: -13

What do the screens show for `Cc1cc2nc3c(=O)n(C4CCCCC4)c(=O)[nH]c3nc2cc1N`?
Redox H2O2 prof: 0; PKD1 kinase inh: 57*; FAS-TE inh: -159; p97 inhibitor: 3; Furin inh: -12; UBC9 SUMO inh: -1; FP interf 140K: 22

Results for CCN(CC)c1ccc(NC(=O)COc2ccccc2C#N)cc1S(=O)(=O)Nc1ccc(OC)cc1 ?
Redox H2O2 prof: 0; PKD1 kinase inh: 58*; FAS-TE inh: 7; p97 inhibitor: 5; Furin inh: -15; UBC9 SUMO inh: -2; FP interf 140K: -11

What do the screens show for `C=CCn1c(Cc2ccc(OC)cc2)nnc1SCC(=O)NCCc1ccccc1`?
Redox H2O2 prof: 109*; PKD1 kinase inh: 3; FAS-TE inh: -6; p97 inhibitor: 1; Furin inh: -22; UBC9 SUMO inh: -16; Redox H2O2 DR: >50

Results for O=C1C=C(N(CCO)Cc2ccccc2)c2ccccc2C1=O ?
Redox H2O2 prof: 129*; PKD1 kinase inh: -4; FAS-TE inh: 6; p97 inhibitor: 10; Furin inh: -20; UBC9 SUMO inh: 64*; Redox H2O2 DR: 3.1*

What do the screens show for `CC(C)c1ccc(S(=O)(=O)/N=C2/C=C(Sc3ncn[nH]3)C(=O)c3ccccc32)cc1`?
Redox H2O2 prof: 93*; PKD1 kinase inh: -7; FAS-TE inh: 14; p97 inhibitor: 22*; Furin inh: -10; UBC9 SUMO inh: 90*; Redox H2O2 DR: 13*

How did Cc1ccc(C)c(NC(=O)CN(C)C(=O)C2COc3ccccc3O2)c1 (configuration not stated) do in these assays?
FAS-TE inh: -5

What do the screens show for `CCOC(=O)C1=C(C)Nc2sc(C(=O)c3ccc(F)cc3)c(N)c2C1c1ccc(C(=O)OC)cc1` (configuration not stated)?
Redox H2O2 prof: 0; PKD1 kinase inh: 4; FAS-TE inh: 19; p97 inhibitor: -1; Furin inh: -12; UBC9 SUMO inh: 0

Results for CCCN(CC(=O)Nc1ccccc1Br)CC(=O)Nc1ccc(F)c(F)c1F ?
Redox H2O2 prof: 0; PKD1 kinase inh: 0; FAS-TE inh: 18; p97 inhibitor: 0; Furin inh: -23; UBC9 SUMO inh: 4

How did CC(C)(CNC(=O)Cc1ccc(Br)cc1)N1CCOCC1 do in these assays?
FAS-TE inh: 1; UBC9 SUMO inh: -1

How did O=C(NN=Cc1ccc2c(c1)CCC2)c1cccc([N+](=O)[O-])c1 do in these assays?
FAS-TE inh: 3

Results for Cc1ccc(S(=O)(=O)/N=C2/C=C(Sc3ncn[nH]3)C(=O)c3ccccc32)c(C)c1 ?
Redox H2O2 prof: 83*; PKD1 kinase inh: 16; p97 inhibitor: 8; Furin inh: -20; UBC9 SUMO inh: 96*; Redox H2O2 DR: 13*

Results for Cn1c(N)c(S(=O)(=O)NCc2ccc(F)cc2)c(=O)n(C)c1=O ?
FAS-TE inh: -3; UBC9 SUMO inh: 3

How did COc1cc(/C=C2\SC(=O)NC2=O)ccc1OCC(=O)N1CCOCC1 do in these assays?
FAS-TE inh: -4

How did COCCn1c(SCC(=O)NC2(C#N)CCCCC2)nc2ccccc2c1=O do in these assays?
FAS-TE inh: -2

Results for CCOC(=O)N1CCC(N2CCN(S(=O)(=O)CC)CC2)CC1 ?
Redox H2O2 prof: 0; PKD1 kinase inh: 93*; FAS-TE inh: -7; p97 inhibitor: 4; Furin inh: -18; UBC9 SUMO inh: -11; FP interf 140K: -11

What do the screens show for `CC(=O)Oc1cc(OC(C)=O)c2c(C)cc(=O)oc2c1`?
Redox H2O2 prof: 1; PKD1 kinase inh: 54*; FAS-TE inh: -7; p97 inhibitor: 2; Furin inh: -68; UBC9 SUMO inh: 37; FP interf 140K: -21

How did Nc1[nH]c(C(=O)c2ccccc2)c(-c2ccccc2Br)c1C(=O)NCc1ccc(-c2ccccc2)cc1 do in these assays?
FAS-TE inh: 19

From PubChem
